Screens (PubChem)
Most compounds without a hit are left out; they make up all but 3.9% or so of the library.
CDK5 inh: blocks human CDK5/p35 kinase activity; Q00535+Q15078; Recombinant CDK5/p35, ADP-Glo luminescence, 60 min; inhibition, % at 10 µM; actives 0.01% (n = 330,000); AID 488839;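 active = highest replicate inhibition of at least 50% and at least 75% of replicates reaching 50%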
Glyco luc inh: blocks N-linked glycosylation in D54 reporter cells | reporter increase, % at 12.5 µM | D54 ERlucT glycosylation luciferase reporter, 24 h; percent of 100 nM tunicamycin response | AID 588692 | actives 0.23% (n = 360,000);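 active = mean luciferase reporter signal, scaled so untreated is 0 and the glycosylation-blocking control 100, at or above a set limit in every replicate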;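 also: luciferase carries N-glycosylation sites so blocking glycosylation raises the light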
CASP6 VEID inh: blocks human caspase-6 cleavage activity | purified caspase-6, Z-VEID-R110 cleavage fluorescence | actives 0.53% (n = 350,000) | P55212 | inhibition, % at 12.5 µM;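 active = mean inhibition across replicates at least about 35%, with every replicate also reaching that limit, limit read from the data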
ALR inh: inhibitors of human sulfhydryl oxidase ALR; P55789; purified ALR, DTT oxidation, H2O2 HRP-luminol luminescence; inhibition, % (test concentration not listed); actives 3.8% (n = 290,000); AID 485317;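 active = mean replicate inhibition above about 79%, with every replicate also reaching it, limit read from the data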
Mot1-301 SUMO: inhibitors of SUMOylation pathway: yeast Mot1-301 growth rescue; actives 1% (n = 320,000); AID 2716; S. cerevisiae Mot1-301 growth rescue, ATP luminescence, 38.5C; percent above DMSO median, 100 means doubled; growth rescue, % at 18.8 µM;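 active = every valid replicate shows activation above 250% relative to neutral control wells; inactive = the rest, any valid replicate at or below 250%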
NSD2 HMT inh: inhibitors of human histone methyltransferase NSD2. O96028. NSD2 peptide methylation, AlphaScreen, 120 min. inhibition, % at 12.5 µM. actives 0.54% (n = 310,000); in the data active = inhibition above about 50%
Target sequence (O96028 whole entry, looked up): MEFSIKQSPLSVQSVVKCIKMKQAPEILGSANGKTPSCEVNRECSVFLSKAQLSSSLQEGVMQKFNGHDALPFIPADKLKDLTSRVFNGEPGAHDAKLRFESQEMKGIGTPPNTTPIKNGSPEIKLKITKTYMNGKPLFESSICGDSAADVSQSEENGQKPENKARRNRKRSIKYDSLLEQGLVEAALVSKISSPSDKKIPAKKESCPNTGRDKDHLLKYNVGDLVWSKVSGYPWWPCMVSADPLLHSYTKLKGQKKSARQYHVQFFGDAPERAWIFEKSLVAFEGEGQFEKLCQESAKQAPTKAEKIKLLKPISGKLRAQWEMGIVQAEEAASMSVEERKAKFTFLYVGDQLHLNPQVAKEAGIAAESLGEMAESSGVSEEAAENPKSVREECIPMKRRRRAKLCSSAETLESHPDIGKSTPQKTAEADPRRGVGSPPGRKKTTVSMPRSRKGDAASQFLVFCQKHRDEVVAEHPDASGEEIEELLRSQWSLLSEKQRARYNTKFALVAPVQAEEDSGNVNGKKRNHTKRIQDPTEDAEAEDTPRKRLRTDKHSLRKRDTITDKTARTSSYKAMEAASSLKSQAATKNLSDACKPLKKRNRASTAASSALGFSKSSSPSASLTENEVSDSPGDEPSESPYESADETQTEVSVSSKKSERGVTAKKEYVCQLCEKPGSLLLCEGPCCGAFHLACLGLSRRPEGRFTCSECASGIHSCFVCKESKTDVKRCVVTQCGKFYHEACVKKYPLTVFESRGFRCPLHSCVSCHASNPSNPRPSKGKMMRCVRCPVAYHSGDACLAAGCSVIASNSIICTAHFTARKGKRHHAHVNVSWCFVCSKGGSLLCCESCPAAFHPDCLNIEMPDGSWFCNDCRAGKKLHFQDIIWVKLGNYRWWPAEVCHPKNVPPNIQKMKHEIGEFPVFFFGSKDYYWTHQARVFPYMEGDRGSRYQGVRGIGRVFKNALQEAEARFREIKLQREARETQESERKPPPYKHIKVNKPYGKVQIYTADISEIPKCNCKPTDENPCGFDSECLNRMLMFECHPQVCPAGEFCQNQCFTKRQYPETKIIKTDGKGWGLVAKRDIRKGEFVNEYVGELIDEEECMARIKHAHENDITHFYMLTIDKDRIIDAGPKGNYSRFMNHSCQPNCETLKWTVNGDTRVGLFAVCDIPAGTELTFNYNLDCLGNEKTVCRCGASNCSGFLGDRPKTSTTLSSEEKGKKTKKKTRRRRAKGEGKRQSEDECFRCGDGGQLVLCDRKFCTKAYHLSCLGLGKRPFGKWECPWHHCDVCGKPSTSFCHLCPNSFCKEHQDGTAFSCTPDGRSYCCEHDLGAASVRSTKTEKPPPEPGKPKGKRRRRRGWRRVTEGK
Large screens that a line does not name were inactive.

O=C(O)C1C2C=CC(C2)C1C(=O)NCc1cccs1 (centres undefined)	CASP6 VEID inh 45
COCCCN1CC(=O)N2C(c3cccc(OC)c3)c3[nH]c4ccccc4c3C[C@H]2C1=O (some centres undefined)	ALR inh 100
Cc1ccc2[nH]c(C(F)(F)F)cc(=O)c2c1	Mot1-301 SUMO 342
COCCNC(=O)C[C@H]1CC[C@@H](NC(=O)NC2CCCC2)[C@@H](CO)O1	none (no result: CDK5 inh, Glyco luc inh, ALR inh, Mot1-301 SUMO, NSD2 HMT inh)
Cc1ccc(-c2ccccc2NC(=O)CCl)o1	none (no result: CASP6 VEID inh)
CCc1ccc(NC(=O)C(C)Sc2nc(-c3ccco3)c(C#N)c(=O)[nH]2)cc1 (centres undefined)	CASP6 VEID inh 46, ALR inh 98
O=C(N[C@@H]1CC[C@H](CC(=O)N2CCc3ccccc3C2)O[C@H]1CO)C1CCC1	none (no result: CDK5 inh, Glyco luc inh, ALR inh, Mot1-301 SUMO, NSD2 HMT inh)
Cc1c(C#N)c(O)[nH]c(=O)c1N=Nc1ccc(Cl)c(C(=O)O)c1	none
CC(=O)c1ccc(NC(=O)CSc2nc(=O)n(CCN3CCOCC3)c3c2CCC3)cc1	ALR inh 98.1
COC(=O)NCC(c1cccnc1)N1CCN(c2ccccc2)CC1 (centres undefined)	ALR inh 89 (no result: NSD2 HMT inh)
COc1cc(/C=C(\C#N)c2nc3ccccc3n2C)cc(OC)c1O	ALR inh 99
CCN(CC)CCCn1c2c(c(SCC(=O)Nc3ccc4c(c3)OCCO4)nc1=O)CCC2	ALR inh 98
CCOc1ccc(-c2nc(CSCC(=O)NC3CC3)c(C)o2)cc1	ALR inh 99 (no result: CASP6 VEID inh)
O=C(O)c1cccc(S(=O)(=O)N2CCN(c3ccccn3)CC2)c1	none
CC(C)C(=O)Nc1ccc2c(c1)C(=O)N(C)[C@H]1CC[C@H](CC(=O)Nc3ccccc3)O[C@H]1CO2	none (no result: CDK5 inh, Glyco luc inh, ALR inh, Mot1-301 SUMO, NSD2 HMT inh)
COc1cccc(C2c3[nH]c4ccccc4c3C[C@H]3C(=O)N(C)CC(=O)N23)c1 (some centres undefined)	ALR inh 98
CC(=O)Nc1cccc(NC(=O)CSc2ncc(C(=O)Nc3ccccc3)c(=O)n2C)c1	none (no result: ALR inh, Mot1-301 SUMO)
Cc1c(NC(=O)CSc2nc3ccccc3s2)c(=O)n(-c2ccccc2)n1C	ALR inh 99 (no result: CASP6 VEID inh)
CCOc1ccccc1N1CCN(C(=O)[C@@H]2CCCN2C2=NS(=O)(=O)c3ccccc32)CC1	ALR inh 97
COc1ccc(S(=O)(=O)Nc2nc3ccccc3nc2Nc2cccc(C(=O)O)c2)cc1	ALR inh 98
O=C(C[C@@H]1C[C@H]2c3cc(NC(=O)C4CCC4)ccc3O[C@H]2[C@@H](CO)O1)NCc1ccncc1	none (no result: CDK5 inh, Glyco luc inh, ALR inh, Mot1-301 SUMO, NSD2 HMT inh)
CC(C)NC(=O)N(C)C[C@H]1Oc2ccc(NS(=O)(=O)c3ccccc3)cc2CC(=O)N([C@@H](C)CO)C[C@H]1C	none (no result: CDK5 inh, Glyco luc inh, ALR inh, Mot1-301 SUMO, NSD2 HMT inh)
Cc1cc(C)cc(N2C(=O)CS(=O)(=O)C2c2cccc([N+](=O)[O-])c2)c1 (centres undefined)	none (no result: CDK5 inh, Glyco luc inh, ALR inh, Mot1-301 SUMO, NSD2 HMT inh)
CC(C)NC(=O)N(C)C[C@@H]1OCCCC[C@H](C)Oc2ccc(NS(=O)(=O)c3cn(C)cn3)cc2C(=O)N([C@@H](C)CO)C[C@@H]1C	none (no result: CDK5 inh, Glyco luc inh, ALR inh, Mot1-301 SUMO, NSD2 HMT inh)
Cn1c(=O)c2c(-c3ccccc3)n(-n3cnnc3)cc2n(C)c1=O	ALR inh 96 (no result: CASP6 VEID inh, Mot1-301 SUMO)
O=C(N/N=C/c1ccc(O)cc1)c1cc(-c2ccccc2)nc2ccccc12	none
COc1ccc2cnnc(SCC(=O)Nc3ccc(C(=O)O)cc3)c2c1OC	ALR inh 99 (no result: CASP6 VEID inh)
CCOC(=O)c1c(C)[nH]c(C(=O)C(C)OC(=O)c2ccc(NC(=O)CC#N)cc2)c1C (centres undefined)	ALR inh 99
Cc1ccc(C(=O)NNC(=O)C2CC2)cc1Br	ALR inh 88
Cn1nc(C(F)(F)F)c(/C=N/OC(=O)c2ccccc2)c1SCc1ccc(Cl)cc1	Glyco luc inh 73.2 (no result: CASP6 VEID inh)
COc1cc(/C=C2/C(=O)N(c3ccc(C)c(C)c3)N=C2C)cc([N+](=O)[O-])c1O	none
CC(=O)NS(=O)(=O)c1ccc(NC(=O)c2ccc3c(c2)C(=O)N(CCC(C)C)C3=O)cc1	ALR inh 92 (no result: CASP6 VEID inh)
NC(=O)c1ccsc1NC(=O)c1nc(-c2ccccc2)n(-c2ccccc2)n1	ALR inh 86.3 (no result: CASP6 VEID inh)
COc1ccccc1N1CCN(S(=O)(=O)c2ccc(-c3ccc(=O)[nH]n3)o2)CC1	none (no result: CDK5 inh, CASP6 VEID inh)
Cc1cccc2sc(NC(=O)c3cc(S(=O)(=O)N(C)C)ccc3N3CCCC3)nc12	Glyco luc inh 87
C[C@@H]1CN([C@H](C)CO)C(=O)Cc2cc(NC(=O)CCN3CCOCC3)ccc2O[C@H]1CN(C)S(=O)(=O)c1ccc(Cl)cc1	none (no result: CDK5 inh, Glyco luc inh, ALR inh, Mot1-301 SUMO, NSD2 HMT inh)
C[C@@H]1CCCCO[C@@H](CN(C)S(=O)(=O)c2ccccc2)[C@H](C)CN([C@H](C)CO)C(=O)c2cc(NC(=O)C3CCCCC3)ccc2O1	none (no result: CDK5 inh, Glyco luc inh, ALR inh, Mot1-301 SUMO, NSD2 HMT inh)
CC(C)NC(=O)N(C)C[C@@H]1Oc2cc(C#C[C@@H](C)O)ccc2S(=O)(=O)N([C@H](C)CO)C[C@@H]1C	none (no result: CDK5 inh, Glyco luc inh, ALR inh, Mot1-301 SUMO, NSD2 HMT inh)
COC(C(=O)N/N=C(\C)CC(=O)Nc1ccc(N(C)C)cc1)c1ccccc1 (centres undefined)	ALR inh 99
CO[C@H]1CN(C)C(=O)c2cc(NC(=O)C3CCC3)ccc2OC[C@H](C)N(Cc2cccnc2)C[C@H]1C	none (no result: CDK5 inh, Glyco luc inh, ALR inh, Mot1-301 SUMO, NSD2 HMT inh)
C[C@@H]1CN([C@@H](C)CO)C(=O)c2cc(-c3cccc(C(=O)N(C)C)c3)cnc2O[C@H]1CN(C)S(=O)(=O)c1ccccc1	none (no result: CDK5 inh, Glyco luc inh, ALR inh, Mot1-301 SUMO, NSD2 HMT inh)
O=C(CSc1nc2ccccc2s1)Nc1ncccn1	ALR inh 98 (no result: CASP6 VEID inh)
COc1ccc(C2c3[nH]c4ccccc4c3C[C@H]3C(=O)N(CCCO)CC(=O)N23)cc1OC (some centres undefined)	none
Cc1ccc(CCC(=O)Nc2ccc(Br)cc2)o1	none
COc1ccc(N/C=C(\C#N)S(=O)(=O)c2ccc(OC)cc2)cc1	none
Cc1ccccc1NC(=O)CSc1nnc(C)c2ccccc12	ALR inh 96
CCNc1nc(NCC)n2c(SCC(=O)Nc3ccc(Br)cc3F)nnc2n1	ALR inh 98.3
CCOc1ccc(N/N=C(/C#N)C(N)=O)cc1	ALR inh 98
